In PubChem BioAssay AID720517 (National Center for Advancing Translational Sciences (NCATS), 2013):
Results filed as inconclusive are left out. Values without a mark were called inactive. The source made the active and inactive calls. Calls follow the shape of the dose curve; as a rule, active = well fitted activation curve with a large enough effect; inconclusive = small, poorly fitted or top-dose-only effect; inactive = flat fitted curve, though single readings scatter.

Experiment: qHTS for Inhibitors of Cell Surface uPA Generation: FP59 Counterscreen for Cherry-picked Compounds; as to activity (protection from FP59): 0% is about no effect
Conditions: FP59 anthrax toxin cytotoxicity counterscreen, cells; series mostly up to 115 µM; activity (protection from FP59): at the top concentration
Potency is read from the fitted curve at half-maximal effect.

Row | SMILES | activity (protection from FP59) | Potency
1 | COc1ccc(-c2cc3nc(-c4ccccc4)cc(N4CCCC(O)C4)n3n2)cc1 (configuration not stated) | 5.84% | 
2 | CC(C)CNC(=O)COC(=O)CCC(=O)c1cccs1 | -1.36% | 
3 | CC(=O)COc1ccc2c(-c3cccc([N+](=O)[O-])c3)cc(=O)oc2c1 | -0.595% | 
4 | COc1cccc(C(=O)Cn2c(NCCCO)nc3ccccc32)c1 | -1.55% | 
5 | CC1(NC(=O)CSc2nnc(-c3c[nH]c4ccccc34)n2C2CC2)CCS(=O)(=O)C1 (configuration not stated) | 0.18% | 
6 | OCC[C@@H]1C[C@H](O)[C@@H](O)[C@]2(OCCc3ccccc32)O1 | -1.32% | 
7 | COC(=O)c1cc(CNC(=O)c2ccc(N3CCCC3)c([N+](=O)[O-])c2)ccc1OC | -1.29% | 
8 | COc1ccc(CN2CCNC(=O)C2CC(=O)NCC2CCOCC2)cc1C (configuration not stated) | -1.4% | 
9 | COc1ccc(S(=O)(=O)c2c(O)c3ccc(C(=O)Nc4ccccc4)cc3[nH]c2=O)cc1 | -1.37% | 
10 | CC(=O)c1ccc(N2CCN(C(=S)NCc3ccco3)CC2)cc1 | -1.24% | 
11 | CCS(=O)(=O)N1CCC(C(=O)NCc2ccc(OC)cc2OC)CC1 | -1.36% | 
12 | O=S(=O)(/N=C(/c1ccccc1)N1CCOCC1)c1ccc(F)cc1F | -1.28% | 
13 | O=C1C=CC(O)(c2cc(=O)c3c(O)cc(O)cc3o2)C=C1 |  | 14.7 µM (active)
14 | C[C@H]([C@H](O)c1ccccc1)N(C)C(=O)CN | -0.116% | 
15 | O=C(CSc1nnnn1-c1cccc(F)c1)Nc1nc2ccccc2s1 | -1.19% | 
16 | COC(=O)Cc1c(C)c2ccc(OCC(=O)N3CCCC(C)C3)c(C)c2oc1=O (configuration not stated) | -1.33% | 
17 | CC1(C)CC2(CC(c3ccccc3)Oc3cc(O)ccc32)NC(=S)N1 (configuration not stated) | -0.346% | 
